PubChem BioAssay (Tox21)
Where “and” joins values, the source holds several entries; their conditions need not be identical. Identical values can stand only once. Records with an inconclusive call do not appear. A number with no mark means an inactive call. Calls of active or inactive are those of the source. Calls come from the whole dose curve.

Experiment: qHTS assay for small molecule agonists of the p53 signaling pathway - cell viability (AID 651633); note: nearly all actives have a fitted effect of over 30% in size;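 for activity change, negative = cytotoxicity: p53RE-bla HCT reporter cells with a stable beta-lactamase p53 reporter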
Settings: p53RE-bla HCT-116 viability, ATP luminescence, 16 h; series mostly up to 83.3 µM; activity change, negative = cytotoxicity: at the top concentration
From the text: National Center for Advancing Translational Sciences [NCATS]
NIH Chemical Genomics Center [NCGC]
U.S. Environmental Protection Agency [EPA]
National Institutes of Environmental Health Sciences [NIEHS]
National Toxicology Program [NTP]
U.S. Food and Drug Administration [FDA]
p53, a tumor suppressor protein, is activated following cellular insult, including DNA damage and other cellular stresses. The activation of p53 regulates cell fate by inducing DNA repair, cell cycle arrest, apoptosis, or cellular senescence. The activation of p53, therefore, is a good indicator of DNA damage and other cellular stresses. […] The activation of the reporter gene under culture conditions can be detected by fluorescence intensity. This cell line was used to screen the Tox21 compound library in a 1536-well plate format and to identify agonists that activate the p53 signaling pathway.
Tox21 Assay Protocol Summary:
The p53RE-bla cells were dispensed at 4,000 cells/5 ul/well in 1536-well black wall/clear bottom plates using a Multidrop dispenser. After the assay plates were incubated at a 37 C/5% CO2 incubator for 5 hours, 23 nL of compounds dissolved in DMSO, positive controls or DMSO only was transferred to the assay plate by a pin tool. The plates were incubated at 37 C for 16 hours. After 1 uL of LiveBLAzerTM B/G FRET substrate was added using a Flying Reagent Dispenser, the plates were incubated at room temperature for 2 hours, and fluorescence intensity was measured by an Envision plate reader.
For cell viability readout that measures cytotoxicity, 4 ul/well of CellTiter-Glo reagent was added into the assay plates using a Flying Reagent Dispenser. After 30 min incubation at room temperature, the luminescence intensity in the plates was measured using a ViewLux plate reader.
% is set by controls: 0 for no effect and ±100 for the full control effect; potency is the fitted concentration of half-maximal effect.

| SMILES | Potency | activity change, negative = cytotoxicity |
| --- | --- | --- |
| Clc1ccc(COC(Cn2ccnc2)c2ccc(Cl)cc2Cl)cc1 (stereo not given) | 29.8 µM (active) and 27.2 µM (active) | – |
| ClC(Cl)=C(c1ccc(Cl)cc1)c1ccc(Cl)cc1 | 70.3 µM (active) and 48.6 µM (active) | – |
| CC(C)(C)C(O)/C(=C\c1ccc(Cl)cc1Cl)n1cncn1 (stereo not given) | – | -23.9% [at 95.3 µM] |
| C[C@]12CC[C@H]3[C@@H](CCC4=CC(=O)CC[C@@]43C)[C@@H]1CC[C@@H]2O | – | 4.57% |
| O=CC(Br)(Br)Br | – | 26% |
| CCCOCC(=Nc1ccc(Cl)cc1C(F)(F)F)n1ccnc1 | 24.3 µM (active) | – |
| CCN(CC)C(=S)[S-].CCN(CC)C(=S)[S-].[Zn+2] | 4.29 µM (active) | – |
| Cc1cc(C)cc(OP(=O)(Oc2cc(C)cc(C)c2)Oc2cc(C)cc(C)c2)c1 | – | -7.43% [at 95.3 µM] |
| CCOc1cc(C(C)(C)C)ccc1C1COC(c2c(F)cccc2F)=N1 (stereo not given) | 41.6 µM (active) | – |
| CCCN(CC)CC1COC2(CCC(C(C)(C)C)CC2)O1 (stereo not given) | – | 12.7% |
| CC(=O)c1cc(C(C)(C)C)cc2c1CCC2(C)C | 54.5 µM (active) | – |
| O=C(CBr)c1ccc(O)cc1 | – | 16% |
| C1CCC2CCCCC2C1 (stereo not given) | – | -22% [at 95.3 µM] |
| CC(C)[C@H](C(=O)O[C@H](C#N)c1cccc(Oc2ccccc2)c1)c1ccc(Cl)cc1 | – | -13.9% |
| COc1cccc(C(=O)CCN[C@@H](C)[C@H](O)c2ccccc2)c1 | – | -7.94% |
| Clc1ccc(C(c2ccccc2Cl)C(Cl)(Cl)Cl)cc1 (stereo not given) | 54.8 µM (active) and 40.2 µM (active) | – |
| c1ccc(OCC2CO2)cc1 (stereo not given) | – | 22.3% [at 95.3 µM] |
| N#CCCC(Br)(C#N)CBr (stereo not given) | – | -14.9% |
| CCCCCCCCCCCCCCCC[n+]1ccccc1 | 67.6 µM (active) [middle of 4 runs] | – |
| Cn1cc(C2=C(c3cn(C4CCN(Cc5ccccn5)CC4)c4ccccc34)C(=O)NC2=O)c2ccccc21 | – | -2.67% |

| SMILES | Potency | activity change, negative = cytotoxicity |
| --- | --- | --- |
| Cc1cc(C(F)(C(F)(F)F)C(F)(F)F)ccc1NC(=O)c1cccc(I)c1C(=O)NC(C)(C)CS(C)(=O)=O | – | -15.1% |
| Cc1ccc(OP(=O)(Oc2ccccc2)Oc2ccccc2)cc1 | – | 6.03% [at 95.3 µM] |
| CCCCCCCCCC[N+](C)(C)CCCCCCCCCC | 26.6 µM (active) and 61.1 µM (active) | – |
| CCOC(=O)OC1=C(c2cc(C)ccc2C)C(=O)NC12CCC(OC)CC2 (stereo not given) | – | -14.1% |
| Cc1cc(C(C)(C)c2cc(C)c(O)c(C)c2)cc(C)c1O | 59.1 µM (active) | – |
| CCCCN(CCCC)C(=S)[S-].CCCCN(CCCC)C(=S)[S-].[Zn+2] | 9.44 µM (active) and 61.1 µM (active) | – |
| Oc1ccc2ccc3cccc4ccc1c2c34 | – | -19.1% |
| ClC1=C(Cl)[C@]2(Cl)[C@@H]3[C@@H]4C[C@@H]([C@H]5O[C@@H]45)[C@@H]3[C@@]1(Cl)C2(Cl)Cl | 30.6 µM (active) | – |
| ClC1=C(Cl)C2(Cl)C3C(Cl)C=CC3C1(Cl)C2(Cl)Cl (stereo not given) | 68.9 µM (active) and 54.5 µM (active) | – |
| C=CC(=O)OCC(COC(=O)C=C)(COC(=O)C=C)COC(=O)C=C | 6.86 µM (active) | – |
| Clc1ccc(C(c2ccc(Cl)cc2)C(Cl)(Cl)Cl)cc1 | 26.6 µM (active) and 48.9 µM (active) and 27.3 µM (active) | – |
| BrCBr | – | -7.94% [at 95.3 µM] |
| CN(C)C(=S)S | inactive | – |
| O=[N+]([O-])c1cc([N+](=O)[O-])c2ccccc2c1 | – | 15% |
| O=C(CCl)C(Cl)Cl | – | 8.77% [at 95.3 µM] |
| Oc1c(Br)c(Br)c(Br)c(Br)c1Br | 17.3 µM (active) | – |
| O=C(CCCN1CCC2(CC1)C(=O)NCN2c1ccccc1)c1ccc(F)cc1 | – | 17.3% |
| FC(F)(F)c1cccc(C2=CCN(CCc3ccc4ccccc4c3)CC2)c1 | – | -7.52% |
| Cc1c(Cl)c(=O)oc2cc(OP(=O)(OCCCl)OCCCl)ccc12 | – | -17.7% |
| CCOC(=O)C1(c2ccccc2)CCN(CCC(C#N)(c2ccccc2)c2ccccc2)CC1 | 1.88 µM (active) and 9.44 µM (active) | – |
